Results reported in PubChem BioAssay (NCATS).
Inconclusive results are not listed. Calls of active or inactive are those of the source. The call rests on the fitted dose curve; in most records, active means well fitted cell-killing curve with a large enough effect; inconclusive means small, poorly fitted or top-dose-only effect, or effect the other way; inactive means flat fitted curve, though single readings scatter.

What was measured:
Assay in all cases: Primary qHTS to identify gynecologic anti-cancer compounds using libraries of approved drugs and bioactive compounds (AID 1345084); further: nearly all actives have a fitted effect of over 55% in size
Details in all cases: Gynecologic cancer cell panel viability, ATPlite luminescence, 48 h; series mostly up to 57.5 µM
[1] = tested on: SKOV3
Outline: (§1)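 Cells, 1,000 per well, plated 16 h, then exposed 48 h at 37 C to compounds. Viability by ATPlite luminescence after 15 min at room temperature.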

[2] = tested on: Tov-21-G
Outline: as §1

[3] = tested on: Tov112D
Outline: as §1
On the % scale 0 is the no-effect control and ±100 the full control effect.

O=C(O)CCc1cc2ccoc2cc1O[C@@H]1O[C@H](CO)[C@@H](O)[C@H](O)[C@H]1O
inactive: Potency [1] | Potency [2] | Potency [3]

CC(C)=C1C[C@@]2(C)C(=CC1=O)CC[C@@H](O)[C@@H]2C
inactive: Potency [1] | Potency [2] | Potency [3]

CCOC(=O)C(CCc1ccccc1)NC(C)C(=O)N1Cc2ccccc2CC1C(=O)O (stereo unspecified)
inactive: Potency [1] | Potency [2] | Potency [3]

COc1cc(/C=C/C(=O)O[C@H]2[C@@H]3C=CO[C@@H](O[C@@H]4O[C@H](CO)[C@@H](O)[C@H](O)[C@H]4O)[C@@H]3[C@@]3(CO)O[C@@H]23)ccc1O
inactive: Potency [1] | Potency [2] | Potency [3]

CCCCS(=O)(=O)NC(Cc1ccc(OCCCCC2CCNCC2)cc1)C(=O)O (stereo unspecified)
inactive: Potency [1] | Potency [2] | Potency [3]

CNc1nc(C)nc(N[C@H]2CCC[C@@H](C(=O)NCc3ccc(C#N)cc3C(F)(F)F)C2)n1
inactive: Potency [1] | Potency [2] | Potency [3]

O=C(c1ccc(Cl)c([N+](=O)[O-])c1)N1CCN(c2ccccc2F)CC1
inactive: Potency [1] | Potency [2] | Potency [3]

C/C=C(\C)C(=O)OC1C(C)C2(O)C3C=C(C)C(=O)C3CC(CO)=CC2C2C(C)(C)C12OC(C)=O (stereo unspecified)
inactive: Potency [1] | Potency [2] | Potency [3]

NCCCCN(Cc1nc2ccccc2[nH]1)[C@H]1CCCc2cccnc21
inactive: Potency [1] | Potency [2] | Potency [3]

COc1cc(O)cc(C)c1C(=O)OC1C(CO)OC(n2ccc(=O)[nH]c2=O)C1OC(C)=O (stereo unspecified)
inactive: Potency [1] | Potency [2] | Potency [3]

CC1(C)C2CC[C@@]34CC(CC[C@H]3[C@]2(C)CC[C@@H]1O[C@@H]1O[C@H](CO)[C@@H](O)[C@H](O)[C@H]1O)[C@](C)(O)C4 (stereo partly specified)
inactive: Potency [1] | Potency [2] | Potency [3]

CC(=O)O[C@@]1(C)[C@@H]2CC(=C(C)C)C(=O)C[C@@]2(C)CC[C@H]1OC(=O)C1(C)OC1C (stereo partly specified)
inactive: Potency [1] | Potency [2] | Potency [3]

COC(=O)[C@@H](NC(=O)[C@H](CC(C)C)NC(=O)N(Cc1ccccc1)C[C@@H](O)[C@H](Cc1ccccc1)NC(=O)OC(C)(C)C)C(C)C
inactive: activity change, negative = cytotoxicity [1] 21.9% [at 11.6 µM] | activity change, negative = cytotoxicity [2] -1.16% [at 11.6 µM] | activity change, negative = cytotoxicity [3] 11% [at 11.6 µM]

C/C=C(\C)C(=O)OC[C@H]1O[C@@H](O[C@H]2[C@@H](O[C@H]3O[C@H](COC(=O)/C(C)=C/C)[C@@H](O)[C@H](O)[C@H]3O[C@@H]3O[C@H](COC(=O)/C(C)=C/C)[C@@H](O)[C@H](OC(=O)/C(C)=C/C)[C@H]3O)O[C@H](COC(=O)/C(C)=C/C)[C@@H](O)[C@@H]2O)[C@H](O)[C@@H](O)[C@@H]1O
inactive: activity change, negative = cytotoxicity [1] -1.49% [at 11.6 µM] | activity change, negative = cytotoxicity [2] -1.7% [at 11.6 µM] | activity change, negative = cytotoxicity [3] 6.68% [at 11.6 µM]

COc1cc(O)c(C(=O)O)c(CCc2ccccc2)c1
inactive: Potency [1] | Potency [2] | Potency [3]

COc1cccc2c1c(O)c(C(=O)N(C)c1ccc(C(F)(F)F)cc1)c(=O)n2C
inactive: Potency [1] | Potency [2] | Potency [3]

CCC1(O)CC2c3cc(OC)c(OC)cc3CCN2CC1CC(C)C (stereo unspecified)
inactive: Potency [1] | Potency [2] | Potency [3]

OC[C@H]1O[C@@H](OCc2ccccc2)[C@H](O[C@@H]2OC[C@@H](O)[C@H](O)[C@H]2O)[C@@H](O)[C@@H]1O
inactive: Potency [1] | Potency [2] | Potency [3]

COc1cn(-c2ccc(-n3cccn3)cc2F)nc(-c2ccnn2-c2ccccc2)c1=O
inactive: Potency [1] | Potency [2] | Potency [3]

Cn1cc(CCn2cnc(-c3cnn(C)c3)c2-c2ccc(C#N)cc2)cn1
inactive: Potency [1] | Potency [2] | Potency [3]

Cc1cc(-c2nncc3c(C(C)(C)C)c(OCc4ncnn4C)nn23)no1
inactive: Potency [1] | Potency [2] | Potency [3]

COc1ccc2c(c1)N1C(=O)C[C@@]34C=CC[N@+]5([O-])CC[C@H]2[C@H](CC3)[C@@]145
inactive: Potency [1] | Potency [2] | Potency [3]

O=C(OCC1=C[C@@H](O)[C@@H]2C=CO[C@@H](O[C@@H]3O[C@H](CO)[C@@H](O)[C@H](O)[C@H]3O)[C@H]12)c1ccc(O)cc1
inactive: Potency [1] | Potency [2] | Potency [3]

C[C@@H]1O[C@@H](O[C@H]2[C@@H]3C=CO[C@@H](O[C@@H]4O[C@H](CO)[C@@H](O)[C@H](O)[C@H]4O)[C@@H]3[C@@]3(CO)O[C@@H]23)[C@H](O)[C@H](O)[C@H]1OC(=O)/C=C/c1ccc(O)cc1
inactive: Potency [1] | Potency [2] | Potency [3]

CC(=O)OC1CC(C(C)(C)O)OC2CCC3(C)OC4=C(C(=O)C=C5C(C)C(OC(C)=O)C6(C)C(C)OC546)C(O)C3C12C (stereo unspecified)
inactive: Potency [1] | Potency [2] | Potency [3]

O=C(OCC1OC(Oc2ccc(O)cc2COC(=O)C2(O)C(O)CCC(=O)C2OC(=O)C2C=CCC2)C(OC(=O)C2C=CCC2)C(O)C1O)C1C=CCC1 (stereo unspecified)
inactive: Potency [1] | Potency [2] | Potency [3]

COC(=O)C(CC1(OC(=O)C(C)C)c2ccccc2N2C(=O)C(C)(C)N(O)C21)n1cnc2ccccc2c1=O (stereo unspecified)
inactive: Potency [1] | Potency [2] | Potency [3]
